Broadly, the inhibition is the change of the read-out against control, counted positive when it falls.

The text below walks through data of PubChem BioAssay AID1159606 (Sanford-Burnham Center for Chemical Genomics, 2016).

Screen size: about 360,000 compounds; about 7,300 (2%) were called active. No stated cut-off is given here; in the data, active means inhibition above about 50%; inactive means the rest. This excerpt belongs to a sample that is enriched for actives.

The assay is described as follows: inhibitors of TWEAK-Fn14 signaling, primary screen, luciferase reporter cells, uHTS (AID 1159606). As to conditions: TWEAK-stimulated Fn14 reporter cells, luciferase luminescence, 8 h; at 10 µM; hits give high values.
`CC1CCCC(C)N1/N=C/c1ccccc1OC(F)F` (stereo not given): the inhibition is -5.12% (inactive). On to `COc1ccc(COC[C@H](CC(C)C)N2CCN(C(=O)c3cccc(C(F)(F)F)c3)CCC2=O)cc1`, for which the inhibition is 0.93% (inactive). The result for `O=C1CSC(=S)N1c1ccc(O)cc1` reads 75.1% (active); that for `O=C(Nc1cccc(-c2nnc(-c3ccccc3)o2)c1)C1CCCO1` (stereo not given), 10.7% (inactive); that for `Cc1nn(-c2ccccc2)c(C)c1NC(=O)CCl`, 6.77% (inactive). For the compound `O=C1C2C3C=CC(C4CC34)C2C(=O)N1c1nccs1` (stereo not given), the inhibition is 17.6% (inactive). As for `O=C(NCc1cccc(C(F)(F)F)c1)c1ccc2sc(COCCO)nc2c1`, the inhibition was -7.3% (inactive). The figure for `COc1ccc(N(CC(=O)Nc2ccc(C)cc2C)S(=O)(=O)c2ccccc2[N+](=O)[O-])c(OC)c1` is 0.97% (inactive); for `Oc1cccc2ccc(/C=C/c3ccc(Br)s3)nc12` it is 57.6% (active); for `C[C@H](CO)N1C[C@H](C)[C@H](CN(C)C(=O)Nc2ccc(C(F)(F)F)cc2)Oc2c(NC(=O)c3ccncc3)cccc2C1=O` it is 7.86% (inactive). The figure for `Cc1ccc(C(=O)CN2C(=O)NC3(CCc4ccccc43)C2=O)c(C)c1` (stereo not given) is -25.2% (inactive); for `COc1ccc(CC(=O)Nc2ccccc2NC(=O)c2ccco2)cc1OC` it is -18.6% (inactive).

As for `CN(C)S(=O)(=O)c1ccc(N2CCCC2)c(C(=O)Nc2cccc(F)c2)c1`, the inhibition is 0.2% (inactive). The figure for `O=S(=O)([N-]c1nc2ccccc2nc1-[n+]1ccc(Cc2ccccc2)cc1)c1ccc(Br)s1` is 101% (active); for `CN1CCN(C(=O)c2ccc(NC(=O)c3ccc(Br)o3)cc2)CC1` it is 2.47% (inactive); for `CCOC(=O)N1CCN(C(c2ccnc3ccccc23)c2nnnn2-c2c(C)cccc2C)CC1` (stereo not given) it is 8.32% (inactive).

Turning to `CN(/C(=N/S(=O)(=O)c1cccs1)c1ccccc1)c1ccc(O)cc1`, the inhibition is 7.69% (inactive). As for `CCOC(=O)/C(=C\c1ccc([N+](=O)[O-])cc1)C(=O)c1cc(C(C)=O)c(Nc2ccccc2)s1`, the inhibition is 104% (active).

For `CC(=O)NCC(=O)N(C)C(C(=O)Nc1ccc2c(c1)OCCO2)c1ccccc1` (stereo not given), the inhibition is 7.79% (inactive). The figure for `CC(C)(C)OC(=O)C[C@@H]1C/C=C\C[C@@H](CC(=O)NCCO)C(=O)N[C@H](Cc2c[nH]c3ccccc23)COC1=O` is -8.05% (inactive); for `COc1ccc(OC)c(C(=O)NC2CCCc3c2cnn3-c2cc(C)cc(C)c2)c1` (stereo not given) it is -50.2% (inactive); for `OCC1(Cc2ccccc2C(F)(F)F)CCN(Cc2ccncc2)CC1` it is 14.4% (inactive).

On to `CC[C@@H]1CC2=C(C(=O)OC(C)(C)O2)[C@@H](CC)O1`, for which the inhibition is 1.77% (inactive). The figure for `O=C(Nc1ccc(Cl)cc1)/C(=C1\CCCN1)[N+](=O)[O-]` is -36.6% (inactive); for `COc1ccc(CN2C(=O)C(CC(=O)NCCN3CCOCC3)CC(C(=O)N(C(C)C)C(C)C)=C2C)cc1` (stereo not given) it is 14.2% (inactive); for `COc1cccc(-c2cnc3c(NC(C)=O)cc(-c4cccc(NC(C)=O)c4)cn23)c1` it is -0.58% (inactive). The result for `Cc1noc(C)c1CSCC(=O)Nc1nc2ccc(Oc3ccccc3)cc2s1` reads -4.3% (inactive).

As for `CCCCn1c(N)c(N(Cc2ccccc2OC)C(=O)COc2cc(C)ccc2Cl)c(=O)[nH]c1=O`, the inhibition was -6.52% (inactive). The result for `COc1ccc(C)cc1NC(=O)NCCCCc1ccccc1` reads -2.36% (inactive). The result for `COc1ccc(NC(=O)ON=C2c3ccccc3-c3ccccc32)cc1` reads 57.8% (active); that for `COc1ccc2nc(Nc3nc(-c4cc5ccccc5oc4=O)cs3)sc2c1`, 64.4% (active). The result for `CC(C)NC(=O)N1Cc2cc(C(=O)NCC(F)(F)F)nc(-c3cccc(-c4cc5ccccc5o4)c3)c2[C@@H]1CCO` reads 37.6% (inactive); that for `FC(F)(F)Oc1ccc(-c2cn3cccnc3n2)cc1`, -15.1% (inactive). For `CN(C)Cc1ccc(F)cc1Sc1cc(Cl)ccc1Cl`, the inhibition is 5.28% (inactive).

Regarding `Cc1cc(N2C(=O)c3ccc(C(=O)NCc4ccccc4)cc3C2=O)no1`, the inhibition is -3.3% (inactive). The result for `C[C@H]([C@@H](O)[C@@H](O)[C@@H](C)C(C)(C)C)[C@H]1CC[C@H]2C3CC[C@H]4C[C@H](OS(=O)(=O)O)[C@@H](OS(=O)(=O)O)C[C@]4(C)[C@H]3CC[C@]12C` (stereo not given in full) reads 3.39% (inactive); that for `Cc1ccc(CNC(=O)CCCNC(=O)c2ccc(Cl)cc2)n1C`, -27.7% (inactive); that for `CN1C(CC(=O)Nc2ccc(Br)cc2)c2ccccc2CC1(C)C` (stereo not given), 12.1% (inactive). The result for `c1nnc2c3c4c(sc3ncn12)CCC4` reads 58.9% (active). In the case of `CCCOc1ccc(F)cc1-c1cc(C(=O)NCc2ccc(F)cc2)[nH]n1`, the inhibition is 24.1% (inactive). The figure for `COc1ccc(/C=N/Nc2ncnc3sc4c(c23)CCCC4)cc1O` is 91.4% (active); for `OC(c1ccccc1)(c1ccccc1)C1CCN(CCCOc2ccccc2)CC1` it is 1.25% (inactive). On to `Cc1nn(-c2ccccc2)c(Cl)c1/C=C/C(=O)c1ccc(O)cc1`, for which the inhibition was 57.3% (active). The figure for `O=S(=O)(NCCCCCCNS(=O)(=O)c1c(F)cccc1F)c1ccc2c(c1)OCCO2` is 16.7% (inactive); for `O=C(COc1ccc(-n2cnnn2)cc1)Nc1ccccc1Cl` it is -14.3% (inactive); for `O=C(Nc1cc(C(F)(F)F)ccc1Cl)c1cc2nc3c(c(C(F)(F)F)n2n1)CCCC3` it is 76.7% (active). For `CCOc1cc(/C=C(/C#N)c2ccc(Cl)cc2)cc(Cl)c1OCC(=O)O`, the inhibition is 83.5% (active). The result for `CC(C)CN(CC(C)C)CC(O)CN(c1ccccc1)S(=O)(=O)c1ccccc1[N+](=O)[O-]` (stereo not given) reads 16% (inactive); that for `Cc1ccc2oc(=O)c3cnn(CC(=O)N4CCCCCC4)c3c2c1`, -7.9% (inactive); that for `COc1ccc(Nc2cc(Sc3ccc(OC)cc3)ncn2)cc1`, 69.9% (active). The result for `CSc1ncnc2c1ncn2CCCNCC1CCCCC1` reads -1.18% (inactive); that for `O=C(Nc1ccc(S(=O)(=O)N2CCCCCC2)cc1)c1c(F)cccc1F`, 2.17% (inactive); that for `Cc1ccc(N2C(=O)CC(Nc3cccc4ccccc34)C2=O)cc1` (stereo not given), 51.9% (active). The figure for `CC(C)[C@@H]1NC(=O)c2cc([N+](=O)[O-])cc(I)c2NCCC[C@@H](C(=O)NC(CC(=O)O)C(N)=O)NC(=O)[C@H](CO)NC1=O` (stereo not given in full) is -9.29% (inactive). `Cc1ccc([C@@H]2CC(=O)[C@@H]3CN(S(=O)(=O)c4ccc(C)cc4)[C@H](c4ccccc4F)C[C@@H]3N2S(=O)(=O)c2ccc(Cl)cc2)cc1`: the inhibition was -13.3% (inactive). The result for `O=C(CCc1ccc(S(=O)(=O)NC2CCCCC2)cc1)NCc1ccccc1` reads 1.8% (inactive).

As to `COc1cc(N2C(=O)CC3(CCCC3)CC2=O)cc(OC)c1OC`, the inhibition was 15.3% (inactive). The result for `Cc1oc2cc(Br)c(O)c(Br)c2c1C(=O)c1ccccc1` reads -24.8% (inactive); that for `O=C1CCC(=O)N1c1ccc(NCCc2ccccc2F)c([N+](=O)[O-])c1`, -12.8% (inactive). The figure for `Cc1ccc(NC(=O)N2CCSc3ccccc32)cc1` is -12.4% (inactive); for `COc1cccc(NC(=O)Cn2c3ccc(F)cc3c3nc4n(c(=O)c32)CCS4)c1` it is 7% (inactive).

Turning to `O=C(NC1CCCCC1)n1c(=O)oc2cc(S(=O)(=O)N3CCCCC3)ccc21`, the inhibition is -2.85% (inactive). The result for `Cc1ccc2nc(-c3ccco3)c(Cc3cccc(Cl)c3)n2c1` reads 10.4% (inactive). The figure for `C=C1C(=O)OC2C1CCC(C)=CCCC1(C)OC21` (stereo not given) is 81.5% (active). The result for `CCOc1ccccc1Oc1cn[nH]c1-c1ccc(OC)cc1O` reads 33.5% (inactive); that for `O=C(OCC(=O)N1CCN(C(=O)c2ccco2)CC1)c1c(Cl)cccc1Cl`, 3.09% (inactive); that for `O=C(COc1ccccc1)N1CCN=C1SCc1cccc(F)c1`, -2.31% (inactive).

Turning to `COc1cc(OC)cc(C(=O)NCCSCc2ccc(Cl)cc2)c1`, the inhibition is 0.23% (inactive). In the case of `CC(C)=C(NC(=O)c1ccco1)C(=O)NCCc1nc2ccccc2[nH]1`, the inhibition is 83.7% (active).

On to `C=CCn1c(=NC(=O)c2cccs2)sc2cc(NC(C)=O)ccc21`, for which the inhibition was -34.5% (inactive). The figure for `Nc1cccc(OCCCCCOc2cccc(N)c2)c1` is -9.63% (inactive); for `O=C1CC(c2ccccc2)C(c2ccccc2)=NN1` (stereo not given) it is -8.4% (inactive); for `Cc1cccc(OCC(=O)NCC(=O)N/N=C/c2ccc(N(C)C)cc2)c1` it is -4.48% (inactive).

As for `NS(=O)(=O)c1ccc(CNC(=O)c2cccc(S(=O)(=O)N3CCc4ccccc43)c2)cc1`, the inhibition is 3.71% (inactive).

On to `CS(=O)(=O)N(C(=O)NC(=O)NC1CCS(=O)(=O)C1)C1CCCCC1` (stereo not given), for which the inhibition was 13.7% (inactive).
